Hits are enriched below; roughly 21% of the tested compounds scored in any of these assays.
HCMV antiviral: inhibitors of human cytomegalovirus; HFF cells, HCMV-luciferase reporter, 72 h; active compounds read low; AID 1259415; activity change, negative = inhibition, % at 57.5 µM; 410,000 compounds, 4.5% hits; in the data active means activity change below about -60%; inconclusive means no clear call, values can overlap the other calls; inactive means above about -39%; further: on the % scale 0 is the no-effect control and ±100 the full control effect
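Compounds were evaluated in HFFs infected with an HCMV luciferase reporter virus (MOI 1 PFU/cell). Luciferase in lysates collected 72 h post infection served as the replication measure.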
HCV inhibitor: blocks hepatitis C virus; Huh7.5.1 HCVcc-Cre infection, luciferase reporter, 44 h; Potency, µM (doses to about 41.8 µM), without a hit: at the top dose activity change, negative = inhibition, usual class: inhibitors; 340,000 compounds, 3.4% hits; AID 651820; further: potency means the concentration at half of the fitted maximal effect; on the % scale 0 is the no-effect control and ±100 the full control effect
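After 44 h co-culture of compound, cells and HCVcc-Cre (~0.5 moi), substrate is added for 15 min at room temperature and luciferase measured over 15 sec. Cells were seeded at 1,000/well and pre-cultured 4 h.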
Pf growth 48h: P. falciparum growth inhibition at 48 hours (one generation); P. falciparum luciferase growth in erythrocytes, 48 h; Potency, µM (doses to about 28.7 µM), for the others: at the highest dose activity change, negative = inhibition, most hits filed as inhibitors; 310,000 compounds, 5.9% hits; further: potency means the concentration at half of the fitted maximal effect; on the % scale 0 is the no-effect control and ±100 the full control effect
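Luminescence readout; reporter = integrated firefly luciferase in P. falciparum. RBC culture at 2% hematocrit, 0.1% parasitemia final, 37 C/5% CO2; decreased signal taken as growth inhibition.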
CHX counter: counter-screen for Shiga toxin inhibitors: cycloheximide protein synthesis inhibition | 300,000 compounds, 12% hits | AID 2314 | cell reporter, cycloheximide protein synthesis inhibition counterscreen | max response, %; in the data active means max response mostly above about 13%, no sharp cut-off; inactive means mostly below about 14%; further: read at 38.3 µM for the half of the compounds with a filed dose; 0% is about no effect
Shiga toxin inh: blocks Shiga toxin action in Vero cells; Vero cells, Shiga toxin protein synthesis inhibition reporter; inhibition, % at 38.7 µM; 290,000 compounds, 9.2% hits; in the data active means inhibition mostly above about 28%, no sharp cut-off; inactive means mostly below about 43%; further: 0% is about no effect
Pf growth 96h: inhibits malaria parasite growth, 96 h. P. falciparum luciferase reporter growth, 96 h. Potency, µM (titrated, usually from 28.7 µM), without a hit: top-dose activity change, negative = inhibition, actives largely listed as inhibitors. 320,000 compounds, 6.9% hits; further: potency means the concentration at half of the fitted maximal effect; on the % scale 0 is the no-effect control and ±100 the full control effect
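Compounds incubated with erythrocytes infected by luciferase-expressing P. falciparum (2% hematocrit, 0.05% parasitemia final) for 96 hours, 37 C in 5% CO2. Growth inhibition scored as decreased luciferase luminescence.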
* = called active by the depositor; i = inactive; ? = inconclusive; . = not tested or not shown; ! = not active in a repeat; [ ] = dose if it differs, or a comment. Unless noted, the call rests on the fitted dose curve; in most records, active means well fitted inhibition curve with a large enough effect; inconclusive means small, poorly fitted or top-dose-only effect, or another doubt; inactive means no such curve, though single readings can be large or run the other way.

SMILES	HCMV antiviral	HCV inhibitor	Pf growth 48h	CHX counter	Shiga toxin inh	Pf growth 96h
COCCN1CCC(CNCc2cn[nH]c2-c2ccc(C)c(C)c2)C1 (stereo unspecified)	30	?	?	-1	-7	-8%
NC(=O)/C(=C/c1ccc2c(c1)OCO2)NC(=O)c1ccco1	-38	12%	-5%	8	-5	23%
Cc1ccc(-n2ncc3c(NCc4ccccc4)ncnc32)cc1	44	-9%	171%	111*	103*	239%
CCc1ccc2c(CN(C)Cc3ccccc3OC)cc(=O)oc2c1	5	-22%	-2%[0.00184 µM]	19*	56	-27%
O=C(Nc1ccc(O)c(-c2nc3ccccc3o2)c1)C1(c2ccc([N+](=O)[O-])cc2)CCCC1	-17	2%	7.4µM*	2	-25	?
Cc1noc(-c2ccc(-c3noc(-c4cccc(Cl)c4)n3)cc2)n1	6	.	.	.	.	.
COc1ccc(CNC(=O)COC(=O)c2n[nH]c3ccccc23)cc1	7	12%	2%	-1	-13	-15%
Cc1cc(C(=O)CSc2nc3ccccc3n2C)c(C)n1C	-35	?	.	-2	8	-16%
O=C(c1ccccc1)c1cc2ccccc2oc1=O	129	-7%	89%	37	60*	62%
COc1ccccc1C(=O)N=C1SC2CS(=O)(=O)CC2N1c1ccccc1 (stereo unspecified)	-21	12%	23%	9.8*	22	?
C/C(=C\C(=S)Nc1ccccc1)Nc1ccc2ccccc2c1	50	-24%	9.3µM*	74*	143*	?
COC(=O)C1=C(c2ccccc2OCc2ccccc2)C[C@@H]2CC[C@H]1N2C(=O)NCCOc1ccccc1	-15	?	12µM*	.	.	?
N#Cc1ccsc1NC(=O)CCN1CCN(C(c2ccccc2)c2ccccc2)CC1	7	?	?	-3	-10	?
Clc1ccc(-c2nc3ccccc3n2OCc2ccccc2)cc1	-33	?	?	-2	-4	?
CCOc1nc(-c2ccccc2)ccc1-c1noc(-c2cccnc2)n1	-19	-4%	.	.	.	.
Cc1ccc(C(C(=O)NCC2CCCO2)N(Cc2ccccc2)C(=O)c2ccc(-c3ccccc3)[nH]2)o1 (stereo unspecified)	?	?	8.3µM*	5	11	?
CCNC(=O)NC(=O)CSc1ccc(S(=O)(=O)N(C)C2CCCCC2)cn1	-6	-1%	12µM*	.	.	9.3µM*
CSc1ccc(CN2CCC(CO)(CCOc3ccccc3)CC2)cc1	-18	?	?	-1	-3	-26%
CC(C)Cn1cc(NC(=O)NCc2ccccc2)c2ccccc2c1=O	7	.	.	.	.	.
CCCOc1cccc(-c2nnc(N)s2)c1	19	-9%	45%	22*	44*	1%[5.75 µM]
Cc1ccc(-c2nc3ccccc3[nH]2)cc1NC(=O)c1ccco1	117	3%	17%	22*	53	?
CC(=Nc1ccccc1)C1=C(O)C(CC(C)C)NC1=O (stereo unspecified)	1	15%	.	.	.	.
O=C(CN1CCCC(O)C1)N1c2ccccc2Sc2ccc(C(F)(F)F)cc21 (stereo unspecified)	20	0%	?	-4	-27	35%
CC(=O)Nc1ccccc1-c1nc2ccc(C(=O)N3CCN(c4cc(C)ccc4C)CC3)cc2[nH]c1=O	-65*	16%	.	-3	-8	?
CCOc1ccccc1NC(=O)Cn1c(=O)n(Cc2nc(C)no2)c(=O)c2ccccc21	5	.	.	.	.	.
SMILES	HCMV antiviral	HCV inhibitor	Pf growth 48h	CHX counter	Shiga toxin inh	Pf growth 96h
COc1ccc(Cl)cc1C(=O)NNC(=O)COC(=O)CCN=C1NS(=O)(=O)c2ccccc21	-16	1%[8.37 µM]	-2%	.	.	44%
Cc1ccccc1NS(=O)(=O)c1ccc2[nH]cc(C(=O)NC(C)c3ccccc3)c(=O)c2c1 (stereo unspecified)	-20	.	.	.	.	.
C=CCNc1nc(-c2ccc([N+](=O)[O-])cc2)cs1	-69*	?	225%	56*	63*	40%
Cc1ccccc1C(=O)NC(=S)N(C)CCc1ccccn1	25	22%	1%	2	-10	-16%
O=C(NCC1CCCO1)C(c1cccs1)N(Cc1ccccc1Cl)C(=O)c1ccc(-c2ccccc2)[nH]1 (stereo unspecified)	8	?	5.2µM*	1	-6	19%
COc1ccccc1-n1c(=O)c(C#N)c(-c2ccc([N+](=O)[O-])cc2)c2cc(C(=O)c3ccccc3O)cnc21	-30	-1%	2.6µM*	2	3	1.9µM*
CC(C)(C)C(=O)NCC12C=CC(O1)C1C(=O)N(c3ccccc3)C(=O)C12 (stereo unspecified)	-17	3%	27%	-1	7	2.1µM*
CCOC(=O)[C@]12Cc3cc(OC)ccc3[C@H]1N(C1CCCCC1)C(=O)c1cc(OC)ccc12	-98*	.	.	.	.	.
CCc1cc2cccc(C)c2nc1SCC(=O)N1CCN(C(=O)c2ccco2)CC1	?	?	-4%	-8	-11	16%
CSc1ccc(CCNC(=O)CSc2ccsc2[N+](=O)[O-])cc1	66	-23%	3%	-3	-9	?
CC(C)C[C@@H](NC(=O)[C@H](Cc1ccccc1)NC(=O)c1cnccn1)B(O)O	.	.	0.067µM*	.	.	0.03µM*
Cn1c2ccccc2c2ncn(CCCN3CCOCC3)c(=O)c21	131	?	4%	7	43	.
COc1cccc(-n2nnnc2SCC(=O)Nc2ccccc2OC)c1	19	?	18%	-1	-6	9.3µM*
COc1cc(Cl)ccc1NC(=S)N(CCN1CCOCC1)C1CCN(C(C)=O)CC1	-101*	11%	4%	-2	-8	?
CC(C)C[C@H]1CN=C(N(C)C)N1CC(C)C	30	9%	.	.	.	.
CC(C)(C)S(=O)(=O)c1cnc(N2CCCCC2)nc1N	8	1%	16%	19*	25	80%
Cc1nc(Nc2ccccc2)sc1C(=O)c1ccc(F)cc1	49	?	?	67*	143*	?
COc1ccccc1N1CCN(C(=O)c2ccc3c(c2)N(Cc2ccccc2)C(=O)c2ccccc2S3(=O)=O)CC1	5	.	.	.	.	.
COC(=O)C1=C(c2ccc(F)cc2OCc2ccccc2)C[C@@H]2CC[C@H]1N2C(=O)NCCOc1ccccc1	3	?	5.9µM*	.	.	?
CCOC(=O)N1CCN(c2cc(NCCC(=O)O)c3c4c(onc24)-c2ccccc2C3=O)CC1	.	?	8.3µM*	5	8	-5%
COc1ccc(CNC(=S)Nc2cccc(OC)c2)cc1	33	-11%	0%	-3	9	?
Cc1ccc(C(=O)Nc2cccc(C(F)(F)F)c2)cc1Nc1cnccn1	-14	?	?	-2	-7	?
COc1ccc(C2C(C(=O)c3cccs3)=C(O)C(=O)N2c2nnc(C)s2)cc1OC (stereo unspecified)	.	13%	13%	15	51	-10%
C[n+]1cn(CC(O)COCc2ccccc2)c2ccccc21 (stereo unspecified)	-1	15%	?	-1	-11	4.7µM*
CCOC(=O)c1cnc(SC2CC(=O)N(c3ccccc3)C2=O)nc1N (stereo unspecified)	28	8%	35%	-1	-17	6%

Screens deposited in PubChem by National Center for Advancing Translational Sciences (NCATS).
